assay: FRG1 promoter luciferase signal modulators, primary screen, FRG1 inhibition for FSHD, cell-based, C2C12 myotubes, firefly/Renilla luciferase, luminescence (AID 1084); details: higher = more signal, called active from +8 up or from −8 down

z-score, inactive:
CO[C@@H]1COC(=O)CC=C[C@@H](C)[C@H](OC)COC(=O)CC=C[C@H]1C 0.211
O=C1O[C@H](c2ccccc2)[C@H](c2ccccc2)N2[C@H]1[C@@H](C(=O)Nc1nc3ccccc3s1)[C@]1(C(=O)Nc3ccc(C#CC4(O)CCCCCC4)cc31)[C@H]2c1ccc(O)cc1 0.36
O=C1O[C@@H](c2ccccc2)[C@@H](c2ccccc2)N2[C@@H](c3ccccc3OCCO)[C@]3(C(=O)Nc4ccc(C#CC5=CCCCC5)cc43)[C@@H](C(=O)O)[C@H]12 -1.6
O=C1O[C@@H](c2ccccc2)[C@@H](c2ccccc2)N2[C@@H](c3ccc(O)cc3)[C@]3(C(=O)Nc4ccccc43)[C@@H](C(=O)N3CCN(c4ncccn4)CC3)[C@H]12 -3.02
C[N+](C)(C)CCCCNC(=O)[C@@H]1C[C@@H]2C(=O)N3CCC[C@H]3C(=O)N2[C@@H]1c1cccc(OCCO)c1 1.19
C=CC[C@@]1(C(=O)N2CCOCC2)N=C(c2ccc(OCCCO)cc2)O[C@@H]1c1ccccc1 -1.36
CCC#CCN(Cc1ccccc1Br)[C@H](/C=C/c1ccccc1)[C@@H](O)Cc1ccccc1 -0.227
O=C(NCc1ccccc1)c1ccc(Br)cc1[N+](=O)[O-] -0.567
CC(C)N1CC=CC23O[C@@H]4/C=C\CCCOC(=O)C4[C@H]2C(=O)N(CCCCCO)[C@@H]3C1=O (stereo partly specified) 0.561
O=C1OCC=C[C@H]2OC34C=CCN(Cc5ccccc5)C(=O)[C@H]3N(CCO)C(=O)[C@@H]4[C@@H]12 (stereo partly specified) -0.019
O=C1O[C@H](c2ccccc2)[C@H](c2ccccc2)N2[C@H]1[C@@H](C(=O)NC[C@H](O)c1ccccc1)[C@]1(C(=O)Nc3ccc(C#CC4=CCCCC4)cc31)[C@H]2c1ccc(OCCO)cc1 0.315
COc1ccc(-c2ccccc2[C@@H]2N[C@H](C(=O)O)CC[C@H]2C)cc1 -0.438
CCOC(=O)C[C@H]1[C@H](OC(=O)c2cc3ccccc3oc2=O)[C@@H](NC(=O)C2CCCCC2)c2cc(OCCCO)ccc2N1C(=O)c1ccc2ccccc2n1 -0.541
NC(=O)NCC#Cc1ccc2c(c1)[C@]1(C(=O)N2)[C@H](C(=O)N2CCCCCCC2)[C@H]2C(=O)O[C@H](c3ccccc3)[C@H](c3ccccc3)N2[C@@H]1c1ccccc1OCCO 0.423
Cc1ccc(N2C(=O)c3ccccc3[C@@H](C(=O)NCc3ccccc3)[C@@H]2c2ccc(CO)cc2)nc1 -0.702
COC(=O)C(CC#Cc1ccc2c(c1)[C@]1(C(=O)N2)[C@H](C(=O)N2CCCCCCC2)[C@H]2C(=O)O[C@H](c3ccccc3)[C@H](c3ccccc3)N2[C@@H]1c1ccc(O)cc1)C(=O)OC 1.65
COc1ccc([Si](C)(C)[C@@H]2[C@@H](CCO)O[C@]3(C(=O)N(Cc4ccc(NC(=O)[C@H](C)O)cc4)c4ccccc43)[C@H]2C)cc1 -4.16
C=CCNC(=O)[C@@H]1[C@H]2C(=O)O[C@H](c3ccccc3)[C@H](c3ccccc3)N2[C@H](c2ccc(OCCO)cc2)[C@@]12C(=O)N(C(=O)OCCOC)c1ccc(C#CC3(O)CCCCCC3)cc12 0.132
CC1CC/C=C\[C@H]2OC34C=CCN(Cn5nnc6ccccc65)C(=O)[C@H]3N(C(C)CO)C(=O)[C@@H]4C2C(=O)O1 (stereo partly specified) -0.389
COc1ccc([Si](C)(C)[C@H]2[C@H](CC(=O)N(CCO)Cc3ccccc3)O[C@@]3(C(=O)N(C)c4ccccc43)[C@@H]2C)cc1 -1.39
CO[C@H]1COC(=O)[C@H](CCSC)NC(=O)CC=C[C@@H](C)COC(=O)[C@@H](OCc2ccccc2)C=C[C@@H]1C -0.592
C=CCOC(=O)[C@@H]1[C@H]2C(=O)O[C@H](c3ccccc3)[C@H](c3ccccc3)N2[C@H](c2ccc(OCCOC(=O)[C@H]3C[C@H]4C(=O)N[C@@H](CCCCNC(C)=O)C(=O)N4[C@H]3c3ccc(O)cc3)cc2)[C@@]12C(=O)Nc1ccc(I)cc12 0.46
O=[N+]([O-])c1ccc(C[n+]2ccc3ccc(O)cc3c2)o1 0.468
COCCOC(=O)N1C(=O)[C@@]2(c3cc(C#CC4=CCCCC4)ccc31)[C@H](C(=O)NC[C@H](O)c1ccccc1)[C@H]1C(=O)O[C@H](c3ccccc3)[C@H](c3ccccc3)N1[C@@H]2c1ccccc1OCCO -0.0011
CCOC(=O)C1=CC[C@@H](c2ccc(-c3ccc(OCc4ccccc4)cc3)c(OC)c2)N(S(=O)(=O)c2ccc(C)cc2)[C@H]1c1ccccc1 0.141
COC(=O)[C@@]1(Cc2ccc(OC)cc2)[C@H]2c3cc(C(=O)N(C)C)n(Cc4ccc(C)c(F)c4F)c3C[C@H]2CN1C(=O)c1ccccc1 0.803
CCCC=C(CCC)[C@@H](NS(=O)(=O)c1ccc(-c2ccccc2)cc1)c1ccc(C(=O)OC)cc1 1.55
CCOC(=O)[C@H]1C/C=C/C[C@H](C(=O)OCC)C(=O)O[C@H]2[C@@H](OC)O[C@H](CO)[C@@H](OC(=O)Nc3ccc(Br)cc3)[C@@H]2OC1=O 0.892
C=C[C@H](OC)[C@@H](OC(=O)Nc1ccc(SC)cc1)c1ccc(O)c(F)c1 4.46
COCCOC(=O)N1C(=O)[C@@]2(c3cc(C#CCNC(N)=O)ccc31)[C@H](c1ccc(OCCO)cc1)N1[C@H](c3ccccc3)[C@H](c3ccccc3)OC(=O)[C@H]1[C@@H]2C(=O)N1CCCCCCC1 -0.271
CN(C)c1ccc(C(O)C2C=CC3C(=O)NC(=O)C3N2Nc2ccc(Cl)cc2Cl)cc1 (stereo unspecified) 3.74
COCCOC(=O)N1C(=O)[C@@]2(c3cc(C#CCC(C(=O)OC)C(=O)OC)ccc31)[C@H](C(=O)N1CCN(c3ncccn3)CC1)[C@H]1C(=O)O[C@H](c3ccccc3)[C@H](c3ccccc3)N1[C@@H]2c1ccc(O)cc1 -0.24
COCCOC(=O)N1C(=O)[C@@]2(c3ccccc31)[C@H](C(=O)N1CCc3cc(OC)c(OC)cc3C1)[C@H]1C(=O)O[C@H](c3ccccc3)[C@H](c3ccccc3)N1[C@@H]2c1ccccc1OCCO -0.381
CC(C)=C1C(=O)C(c2ccccc2)=C2CN3C(=O)N(CCc4ccccc4)C(=O)[C@]3(Cc3ccccc3)[C@H]21 0.438
CO[C@H]1COC(=O)CC=C[C@H](C)COC(=O)[C@@H](OCc2ccccc2)C=C[C@@H]1C 0.236
[N-]=[N+]=NCc1ccccc1C[C@@]1(C(=O)N2CCOCC2)N=C(c2ccc(OCCCO)cc2)O[C@@H]1c1ccccc1N=[N+]=[N-] -2.14

— PubChem BioAssay
